Experimental data from the supplement of paper PMC7830784.
Where a name gives a salt, the structure may show the parent alone.

What follows are compounds tested on Brugia pahangi adult female (assay: IC50 motility inhibition on day 3). Conditions: 3 days.
Description: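 Single adult female Brugia pahangi worms in 24-well plates (RPMI-1640, 5% FBS, 37 °C) were treated with 10 µM of each compound from a 2121-drug library (4 replicates; 1% DMSO vehicle and 10 µM auranofin controls). Motility was recorded with WormAssay dark-field imaging, and % inhibition of motility on day 3 is relative to vehicle. IC50 values for selected hits come from a 6-point dilution series (30 to 0.1 µM) fitted in GraphPad Prism.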

| SMILES | IC50 motility inhibition on day 3 [µM] |
| --- | --- |
| Oc1ccc2ccccc2c1 [beta-naphthol] | 8.31 |
| N=C(NCCCCCCNC(=N)NC(=N)Nc1ccc(Cl)cc1)NC(=N)Nc1ccc(Cl)cc1 [chlorhexidine] | 9.13 |
| Clc1ccc(COC(Cn2ccnc2)c2ccc(Cl)cc2Cl)c(Cl)c1 (stereo not given) [miconazole nitrate] | 3.3 |
| O=C1CN(/N=C/c2ccc([N+](=O)[O-])o2)C(=O)N1 [nitrofurantoin] | 11.6 |
| Oc1c(Cl)cc(Cl)cc1Sc1cc(Cl)cc(Cl)c1O [bithionol] | 6.1 |
| CCCCCCCCCCCCCCCC[N+](C)(C)CCN(Cc1ccc(OC)cc1)c1ncccn1 [thonzonium bromide] | 1.07 |
| Cc1cc(CC(C)CC(C)(C)C)n(O)c(=O)c1 (stereo not given) [piroctone olamine] | 0.883 |
| CC1=CC(=O)c2ccccc2C1=O [menadione] | 4.23 |
| CN(C)c1ccc2nc3ccc(=[N+](C)C)cc-3sc2c1 [methylene blue] | 1.06 |
| O=C(Nc1ccc([N+](=O)[O-])cc1Cl)c1cc(Cl)ccc1O [niclosamide] | 1.17 |
| C=C(CC)C(=O)c1ccc(OCC(=O)O)c(Cl)c1Cl [ethacrynic acid] | 2.6 |
| COc1cc(NC(C)CCCN)c2ncccc2c1 (stereo not given) [primaquine diphosphate] | 5.06 |
| O=C(Nc1ncc([N+](=O)[O-])s1)c1ccccc1O [Tizoxanide] | 3.4 |
| CC[n+]1c(-c2ccccc2)c2cc(N)ccc2c2ccc(N)cc21 [homidium bromide] | 5.43 |
| CCCCCCCCNC(C)C(O)c1ccc(SC(C)C)cc1 (stereo not given) [suloctidil] | 3.66 |
| COC(=O)C1=C(C)NC(C)=C(C(=O)OC(C)C)C1c1cccc2nonc12 (stereo not given) [isradipine] | 2.75 |
| CC(=O)OC[C@H]1O[C@@H]([S-])[C@H](OC(C)=O)[C@@H](OC(C)=O)[C@@H]1OC(C)=O.CCP(CC)CC.[Au+] [Auranofin] | 0.7 |
| CN(C)c1ccc(C(=C2C=CC(=[N+](C)C)C=C2)c2ccc(N(C)C)cc2)cc1 [gentian violet] | 0.3 |
| CC(=O)Oc1ccccc1C(=O)Nc1ncc([N+](=O)[O-])s1 [nitazoxanide] | 5.78 |
| Clc1ccc(COC(Cn2ccnc2)c2ccc(Cl)cc2Cl)cc1 (stereo not given) [econazole nitrate] | 3.97 |

| SMILES | IC50 motility inhibition on day 3 [µM] |
| --- | --- |
| Clc1ccccc1C(c1ccccc1)(c1ccccc1)n1ccnc1 [clotrimazole] | 5.5 |
| O=C(CCN1CCC(c2ccccc2)C1)c1ccc2c(c1)OCCO2 (stereo not given) [Proroxan] | 8.53 |
| Clc1ccc(C(Cn2ccnc2)OCc2ccsc2Cl)c(Cl)c1 (stereo not given) [tioconazole] | 3.18 |
| Oc1c(I)cc(I)c2cccnc12 [iodoquinol] | 1.9 |
| CSc1ccc2c(c1)N(CCC1CCCCN1C)c1ccccc1S2 (stereo not given) [Thioridazine hydrochloride] | 8.08 |
| CCCCC(CC)COC(=O)CC(C(=O)OCC(CC)CCCC)S(=O)(=O)O (stereo not given) [docusate sodium] | 0.294 |
| O=C1C(O)=C([C@H]2CC[C@H](c3ccc(Cl)cc3)CC2)C(=O)c2ccccc21 [atovaquone] | 4.16 |
| Cc1cc(C2CCCCC2)n(O)c(=O)c1 [ciclopirox olamine] | 0.287 |
| CC(C)/N=c1\cc2n(-c3ccc(Cl)cc3)c3ccccc3nc-2cc1Nc1ccc(Cl)cc1 [clofazimine] | > 30 |
| O=C1c2cccc(O)c2C(=O)c2c(O)cccc21 [dantron] | 18.3 |
| Oc1c(Cl)cc(Cl)c2cccnc12 [chloroxine] | 0.803 |
| CCCCCCCCCCCCCCCC[N+](C)(C)C [cetrimonium bromide] | 6.16 |
| O=[N+]([O-])c1ccc(O)c2ncccc12 [nitroxoline] | 6.7 |
| CCCCCCCCCCCCC[N+](C)(C)Cc1ccccc1 [benzalkonium chloride] | 1.9 |
| Clc1ccc(Cn2c(CN3CCCC3)nc3ccccc32)cc1 [clemizole hydrochloride] | 6.51 |
| C[n+]1c2cc(N)ccc2cc2ccc(N)cc21 [acriflavinium hydrochloride] | 4.62 |
| C[n+]1cc2c3c(ccc2c2ccc4cc5c(cc4c21)OCO5)OCO3 [Sanguinarine chloride] | 6.08 |
| Cc1cc(/C=C/c2ccc3cc(N(C)C)ccc3[n+]2C)c(C)n1-c1ccccc1 [pyrvinium pamoate] | < 0.1 |
| C1CCC(C(CC2CCCCN2)C2CCCCC2)CC1 (stereo not given) [perhexiline maleate] | 7.46 |
| COc1cc(C)c2c(Oc3cccc(C(F)(F)F)c3)c(OC)cc(NC(C)CCCN)c2n1 (stereo not given) [Tafenoquine Succinate] | 14.1 |
